# According to PubChem BioAssay (NCATS):
# Results filed as inconclusive are left out. Unmarked numbers belong to inactive results. Calls come from the whole dose curve; as a rule, active = well fitted inhibition curve with a large enough effect; inconclusive = small, poorly fitted or top-dose-only effect; inactive = flat fitted curve, though single readings scatter.
# Target: Calcium and integrin-binding protein 1 (Homo sapiens) (UniProt Q99828)
# Experiment: Primary qHTS for Identification of Calcium Integrin Binding Protein 1 (CIB1) Competitor (AID 1508620); note: top concentration of the series differs between compounds
# Settings: CIB1-GST / FITC-alphaIIb peptide fluorescence polarization; series mostly up to 114 µM; activity change, negative = inhibition: at the top concentration
# Outline: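 Fluorescence polarization competition: GST-tagged CIB1 (1 uM final) preincubated with compound 15 min at room temperature, then FITC-labelled alphaIIb peptide (100 nM final) added. After 15 min at room temperature, polarization read at Ex 480/Em 540.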
# % is set by controls: 0 for no effect and ±100 for the full control effect.
# Chain of Calcium and integrin-binding protein 1 (Homo sapiens) (Q99828 whole entry, looked up): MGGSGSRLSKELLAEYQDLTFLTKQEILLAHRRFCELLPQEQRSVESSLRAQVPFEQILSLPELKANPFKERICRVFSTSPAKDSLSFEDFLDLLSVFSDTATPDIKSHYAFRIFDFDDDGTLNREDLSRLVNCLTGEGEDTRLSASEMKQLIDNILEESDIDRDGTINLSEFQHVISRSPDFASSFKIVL
row,Compound,"activity change, negative = inhibition [%]"
1,Cc1nc(C2=NC(c3ccccc3Cl)C3=C(CCCC3=O)N2)cs1 (stereo not given),-11.2
2,CC(C)(Nc1nc(-c2ccccc2C(F)(F)F)nc2ccccc12)c1ccc(-c2cccc(C(F)(F)F)c2)cc1,5.15
3,Fc1cc(Nc2nc(-c3ccncc3)nc3ccccc23)ccc1-c1cccc(OC(F)F)c1,2.76
4,CC(=O)NC(c1cc(Cl)c2ccccc2c1O)C1CC1 (stereo not given),-0.272
5,CC(=O)N[C@@H](Cc1ccc(O)cc1)C(=O)N[C@H](C(=O)N[C@@H](C)C(=O)N[C@H](C#N)CC(=O)O)C(C)C,3.79
6,Cc1cc(C)n2ncc(C(=O)Nc3ccc(S(C)(=O)=O)cc3)c2n1,0.128
7,COc1cccc(C2c3c(ncn(-c4cccc(F)c4)c3=N)Oc3ccc4ccccc4c32)c1 (stereo not given),8.78
8,O=c1c2ccccc2nc2sc(Nc3ccc(Oc4ccccc4)cc3)nn12,-3.35
9,COc1ccc(C2c3c(n(CCCc4ccccc4)cnc3=N)Oc3ccc4ccccc4c32)cc1OC (stereo not given),1.98
10,Cc1cc(N[S+](=O)([O-])c2cc3c(cc2F)NC(=O)CC3)ccc1Br,-4.7
11,CCOc1ccc(CNc2ccc(-c3nc4ccccc4[nH]3)cc2)cc1,-2.36
12,O=S(=O)(c1ccc(O)c2ncccc12)N1CCCCC1,-16
13,Cc1cc(C)nc(NC(=S)N2CCN(c3ccc4ccccc4c3)CC2)c1,-13.3
14,Cc1cc(C=CC#N)cc(C)c1Nc1nc(Nc2ccc3c(c2)OCO3)c2[nH]cnc2n1,-15.5
15,CC(=O)Nc1sc2c(c1-c1nc3ccccc3s1)CCN(C(C)C)C2,-1.14
16,O=C(Cc1ccc2ccccc2c1)Nc1ccc(S(=O)(=O)Nc2nccs2)cc1,-10.3
17,O=[S+]([O-])(c1ccc(N2CCOCC2)nc1)N1CCN([S+](=O)([O-])c2c(F)cccc2F)CC1,-3.05
18,O=C1CCCC2=C1C(c1[nH]ncc1Cl)NC(=NCc1ccco1)N2 (stereo not given),1.93
19,COc1cccc(CNc2ccc(S(=O)(=O)Nc3ccc(C)nc3)cc2)c1O,-7.1
20,C=C(C)c1cc2c(s1)c1cnn(Cc3ccccc3F)c(=O)c1n2C,-0.797

row,Compound,"activity change, negative = inhibition [%]"
1,Cc1ccc(OCCn2c(CCNC(=O)C3CCCC3)nc3ccccc32)cc1,6.47
2,c1csc(CNc2ncnc3ccc(-c4ccc5c(c4)OCCO5)cc23)c1,-1.59
3,Clc1cccc(-c2ccc3ncnc(NCc4ccc5c(c4)OCO5)c3c2)c1,2.27
4,Cc1ccc(NC(=O)CSc2nnc(-c3cccc([S+](=O)([O-])N4CCCC4)c3)n2-c2ccccc2)cc1,3.17
5,CC(=O)Nc1ccc(S(=O)(=O)Nc2ccc(C)c(C)c2)cc1,3.53
6,O=[S+]([O-])(Nc1ccccc1)c1ccc(NCc2cccc(C(F)(F)F)c2F)cc1,-3.91
7,CCC(C)(CCN1CCOCC1)N(Cc1cc2ccccc2n(C)c1=O)C(=O)C1CCCCC1 (stereo not given),2.28
8,Cc1ccc(OCCn2c(CCNC(=O)c3ccc4ccccc4c3)nc3ccccc32)cc1,34.1
9,CCOC(=O)c1[nH]c2c(c1C)C(=O)CCC2,-1.05
10,O=C(Nc1ccc(F)c(C(F)(F)F)c1)Nc1ccc(-c2ccncc2)s1,-7.96
11,Brc1ccc(-c2csc(N3CCNCC3)n2)cc1,2.3
12,N#Cc1c(-c2ccc(C(=O)c3ccc(O)cc3)cc2)no[n+]1[O-],-6.28
13,CN(Cc1cncn1C)c1ncnc2ccc(-c3ccc4c(c3)OCO4)cc12,-10.1
14,CCCn1c(C)nc2c(NCCN(CC)CC)nc(C)nc21,8.2
15,COc1cccc(OC2=NS(=O)(=O)c3ccccc32)c1,1.77
16,Cc1nc(CNc2ncnc3ccc(-c4sc(C)nc4C)cc23)cs1,0.747
17,Cc1nc(CCN(C)c2ncnc3ccc(-c4ccc5c(c4)OCO5)cc23)cs1,-1.78
18,O=C(Nc1ccc2ccccc2c1)Nc1nnc(-c2ccc(Cl)cc2Cl)s1,1.78
19,O=C(CCC#CCSc1nnc(-c2cccc3ccccc23)o1)c1ccccc1,3.05
20,CC(C)Oc1ccc(C(=O)Nc2ccc(-c3nc4ccccc4[nH]3)cc2)cc1,-1.55
